# A number with no mark means an inactive call. No rule for the calls is given here.
# Biological target: Pantothenate synthetase (Mycobacterium tuberculosis (strain ATCC 25618 / H37Rv)) (UniProt P9WIL5)
# Assay: Coupled enzyme confirmation of inhibitors against recombinant Mtb PanC (AID 375);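 also: 0% = full reaction with vehicle and 100% = no enzyme background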
# Details: coupled enzyme assay; at 10 µM, hits give high values
# Pantothenate synthetase (Mycobacterium tuberculosis (strain ATCC 25618 / H37Rv)), sequence (P9WIL5 whole entry, looked up): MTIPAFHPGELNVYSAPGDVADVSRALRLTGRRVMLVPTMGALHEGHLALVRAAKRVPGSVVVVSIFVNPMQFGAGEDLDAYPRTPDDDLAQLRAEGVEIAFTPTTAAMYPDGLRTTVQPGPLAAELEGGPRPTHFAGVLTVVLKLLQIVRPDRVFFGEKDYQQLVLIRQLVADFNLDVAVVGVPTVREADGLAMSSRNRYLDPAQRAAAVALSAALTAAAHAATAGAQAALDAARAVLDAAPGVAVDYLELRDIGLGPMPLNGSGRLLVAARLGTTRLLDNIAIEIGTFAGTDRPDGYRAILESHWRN
row,Structure (SMILES),inhibition
1,COc1cccc(OCc2nc3c4cnn(-c5ccccc5)c4ncn3n2)c1,0%
2,CCOc1ccc(NC(=O)Cn2nnc(-c3ccccc3F)n2)cc1,2%
3,COc1cc(-c2nc(S(=O)(=O)c3ccc(C)cc3)c(N(C)C)o2)cc(OC)c1OC,3%
4,O=C(CSc1ncnc2sc3c(c12)CCCCC3)NCc1ccco1,3%
5,CCN1CCN(c2cc3c(cc2F)c(=O)c(C(=O)O)cn3C2CC2)CC1,0%
6,CCOc1ccc(-c2nnn(CCC(=O)O)n2)cc1OC,0%
7,CCCCOc1ccc(C(=O)Nn2cnnc2)cc1,1%
8,COc1cccc(S(=O)(=O)Nc2cccnc2)c1,10%
9,Cc1occc1-c1nnc(SCC(=O)N2CCc3ccccc32)o1,0%
10,[O-][n+]1onc2c1CCc1nnc(-c3ccccc3)cc1-2,0%
11,CCn1cc(C(=O)OCC(=O)OC2CC(C)CCC2C(C)C)c(=O)c2ccc(C)nc21 (stereo not drawn),5%
12,CCOC(=O)C1C(=O)N(C(=O)c2ccc(OC)cc2)CC1c1ccccc1 (stereo not drawn),0%
13,COc1cc(OC)c(C2C(C#N)=C(N)OC3=C2C(=O)CC(C)(C)C3)cc1OC (stereo not drawn),1%
14,CCc1ccccc1NC(=O)CCc1nc(-c2ccc(C)cc2)no1,0%
15,Cn1cnc2c(N3CCCCC3)nccc21,0%
16,Oc1ccc2cccnc2c1,7%
17,CC1CCc2nn(CC(=O)Nc3ccc(F)cc3F)cc2C1 (stereo not drawn),5%
18,Cc1c(NC(=O)C(C)OC(=O)c2cc3c4ccccc4n(C)c3s2)c(=O)n(-c2ccccc2)n1C (stereo not drawn),0%

# — PubChem BioAssay
